Results: the supplement of paper PMC11417369
± gives the standard deviation of the averaged measurements. In all, about 25,000 sequences were measured (“ln(normalized median fluorescence intensity)”: median about 8.6, highest 2% from about 10 on). This is one part of a sample in which the highest values are shown more often than they occur.

tested on: PfAP2-EXP AP2 domain (GST-tagged); assay: gcPBM binding intensity (ln(normalized median fluorescence intensity)); higher = stronger DNA binding
In short: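 An Agilent 4 × 180k array of primer-extended double-stranded 36-bp intergenic genomic probes, with negative controls, was incubated for 1 h with GST-tagged P. falciparum DNA-binding domains expressed in E. coli. Alexa488 anti-GST antibody detected bound protein, scanned at 488 nm. Binding intensity is the highest Masliner-normalised natural-log median intensity across replicate spots of either probe orientation.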

| Sequence | gcPBM binding intensity (ln) |
| --- | --- |
| AAAATTAATTATTACAAAAATGAAAAGACATATTTT [GTGCAC_negctrl_site735] | 8.23 ± 0.38 |
| AAAAAAAAAAAACACACACACACACTAATATATAAA [CACACA_site8302] | 8.47 ± 0.56 |
| TTAATAAACCTTAGATGTACAGTTATATATAAAATA [XGTACX_site6681] | 8.54 ± 0.52 |
| AACACATACAGATATGCACACATTTTATTCCATTAT [CACACA_site5565] | 8.84 ± 0.34 |
| AAAAAAATATAAATACGTACATATATATATATATAT [XGTACX_site432] | 10.2 ± 0.46 |
| TACTTTCAAAAGATCACACATATATATATATATATA [CACACA_site5630] | 10.39 ± 0.085 |
| TTTTTTCTTTCTTTCAAACACACATTAATTTTATTC [CACACA_site2733] | 8.66 ± 0.49 |
| AATAAATTGAAACACACACACACATATATATATATA [CACACA_site848] | 10.2 ± 0.32 |
| TAAAATGTAATCTGAACACACATATTTTTTTAATAT [CACACA_site1768] | 8.12 ± 0.52 |
| AATATAACTTAGAATTGTACATAAAAAAAAATATAT [XGTACX_site3313] | 8.68 ± 0.35 |
| ATATATGGAAAGAGTAGTACTATTATAGGGGTGTTA [XGTACX_site6785] | 8.95 ± 0.64 |
| TATATATATATATAAACACACATAAATATAAATATA [CACACA_site1121] | 10 ± 0.37 |
| AAAAATGGTGTTAACACACACATATAAATAAATATA [CACACA_site6412] | 8.44 ± 0.35 |
| ATTTTTATAGAATGAACACACATATTATAGCATTTA [CACACA_site6842] | 8.45 ± 0.38 |
| AAAAAAAAAAAAAAATGTACATATAAATAAATATAT [XGTACX_site7248] | 8.51 ± 0.42 |
| AAATGTTGAAATGATACACACATATATATATATATA [CACACA_site2517] | 10.3 ± 0.32 |
| AACAAATACAGACACACACACACACTAATAAAAAAA [CACACA_site8067] | 8.66 ± 0.52 |
| CTTACCAAAAGACACACACACACAAGATATATAAAT [CACACA_site6964] | 8.77 ± 0.56 |
| AATATATAAACACGTACACACACATATATGTATATA [CACACA_site9168] | 8.73 ± 0.43 |
| TTTTTAAAAATAACAGAAAAGAATTACAGATTTTTT [XGTACX_negctrl_site472] | 8.34 ± 0.41 |
| TCTTAATATGGTAATACACACTAATATACTTTTGTT [CACACA_site4969] | 8.55 ± 0.31 |
| TTTTTTTTTTTGTTTTGTACATAAATTGCAACCAAT [XGTACX_site8949] | 8.73 ± 0.57 |
| AACTTCTTTTTTATAACACACAAAATATATATACAA [CACACA_site282] | 8.69 ± 0.42 |

| Sequence | gcPBM binding intensity (ln) |
| --- | --- |
| TTATTATATTAAAATTGTACTTGCTTTCAATATGAT [XGTACX_site5305] | 8.23 ± 0.35 |
| CATATTTTGAACTTCACACATATATATATATATATA [CACACA_site4228] | 10.2 ± 0.3 |
| TAAATTAATAAAAAGTGTACATAATATACATATATA [XGTACX_site8604] | 8.62 ± 0.33 |
| GGTATATATTTATAATGTACATATTCATATATATAA [XGTACX_site3291] | 8.45 ± 0.39 |
| GTATATATATATATATATATATATTTTTATTTATTT [CACACA_negctrl_site589] | 8.65 ± 0.18 |
| TGTATAATCATATATACACACACATATATATATATA [CACACA_site8674] | 10.1 ± 0.24 |
| GTAAATACACATATGTGTACATATATATATATATAT [XGTACX_site3696] | 10.2 ± 0.35 |
| TTAATTTACATGAACTGTACATAACATTTTTTTAAA [XGTACX_site4672] | 8.38 ± 0.38 |
| TATCACAAAATATACTGTACATACAGGCAGTAATAT [XGTACX_site2487] | 8.71 ± 0.34 |
| TATGCATATACACAAGCACACATATATATATATATA [CACACA_site8266] | 10.1 ± 0.32 |
| ATATATATATATATAGTGCATAAAATAAGTTTCTAA | 10.2 ± 0.28 |
| AAGTTTTTTTCTTTTTTTCTCTCTTTTTTTTTTTTT [XGTACX_negctrl_site613] | 8.19 ± 0.51 |
| ATATATATATATATATGTACATATGTTAATCTGCAT [XGTACX_site1068] | 10.2 ± 0.31 |
| AAAAAAAAAAGACACACACACATATAAATATAAATA [CACACA_site6899] | 8.75 ± 0.38 |
| TTATGTAAATAATTTTGTACTTAAATTATTATATAA [XGTACX_site1491] | 8.08 ± 0.4 |
| AACACTTCTTATTTATGTACTTAATTCCCAACGGAA [XGTACX_site4818] | 8.87 ± 0.46 |
| CCTATAATAAATAATACACACATATTGTAAATATAT [CACACA_site7496] | 8.46 ± 0.53 |
| CCTAAATAAATGGACACACACATATTTATATTTATA [CACACA_site6789] | 8.46 ± 0.45 |
| ATATATGCATATATATGTACATATATATATATATAT [XGTACX_site7403] | 9.93 ± 0.4 |
| ATACTTTTAAATTGATGTACTTTATTTATAAGGTGA [XGTACX_site6746] | 8.38 ± 0.38 |
| TTTTTCTTAAAAAATTGTACACATATATATATATAT [XGTACX_site542] | 10.3 ± 0.22 |
| AACTTATTAAGCCCTCCACATTTCTCTACTACAACT [CACACA_negctrl_site1552] | 8.61 ± 0.43 |
| TATAAATATAAATACACACACACACGCCAAAGCGTA [CACACA_site6181] | 8.49 ± 0.36 |

| Sequence | gcPBM binding intensity (ln) |
| --- | --- |
| ACATACATATATATACGTACATATATATTTATATAT [XGTACX_site5799] | 8.75 ± 0.34 |
| CATATTATATTCTGCTTACACACATATATATATATA [CACACA_site3059] | 10.1 ± 0.42 |
| ATATAAAAAAAAAAAAAAAAATATATATATATATAT [GTGCAC_negctrl_site251] | 10.2 ± 0.13 |
| ATTTATTTATTTATATGTACATATATATATATATAT [XGTACX_site339] | 10.1 ± 0.3 |
| TCATATTATAAAAAATGTACAAGGAAAAAATATATA [XGTACX_site337] | 9.06 ± 0.58 |
| GTGAATATTAAAAAATGTACACAATTATATGTATAT [XGTACX_site4834] | 8.49 ± 0.28 |
| AAAAAAAAAAAAAAAACACACACATATATATATATA [CACACA_site8571] | 10.1 ± 0.21 |
| AATATATAGAGAGATATGCACACTGTATGAATGCAC [CACACA_site2677] | 8.58 ± 0.014 |
| ATAAAAAAAAAAAAAAGTACACATATAAAAGTATTG [XGTACX_site8265] | 8.42 ± 0.41 |
| ATATTAAGAATGTATACATGCATATATATATAGTAC [TGCATGCA_site219] | 9.17 ± 0.42 |
| AAAAAAAAAAAAAATACACACATATATATATATATA [CACACA_site85] | 10.1 ± 0.34 |
| TTCAAATATAAATACACACACATAGCTACAAAATAA [CACACA_site4172] | 8.95 ± 0.42 |
| ATTTTAAATTAAATTACACACTACGAATAATATATT [CACACA_site4016] | 8.43 ± 0.42 |
| TTTAATATATATATGTGTACATATAAATTATATATA [XGTACX_site8511] | 8.2 ± 0.23 |
| TTTGCCATATGACACACACACATGTAAACCCCCTTT [CACACA_site6873] | 9.41 ± 0.45 |
| TTATCATTTTAAATCACACACATATATAAATATGTA [CACACA_site7359] | 8.28 ± 0.35 |
| AAATGCGCCATGTGTACACATATATATATATATATA [CACACA_site4649] | 10.3 ± 0.33 |
| ATTTAGTATTCGAAACGTACACATATATATATATAT [XGTACX_site3910] | 10.2 ± 0.4 |
| TGTACAAATATGTACACACACACATATATATATATA [CACACA_site584] | 9.95 ± 0.31 |
| TAAGTTCCCTTTGAATGTACATATAATGAAAAGAAA [XGTACX_site826] | 8.76 ± 0.37 |
| AATCATTAAAGCATAATGTTTATGATCAATATGAAA [CACACA_negctrl_site887] | 8.27 ± 0.33 |
| CATACATATATTATTGCACACATATAAAATACCCCC [CACACA_site9292] | 10.2 ± 0.33 |
| AAGAACAAACAAAATAGTACAATATATATATATATA [XGTACX_site4258] | 10 ± 0.28 |

| Sequence | gcPBM binding intensity (ln) |
| --- | --- |
| CATACACATATATATTGTACACATATATGTATGTAT [XGTACX_site4030] | 8.45 ± 0.28 |
| TTATACACCTTTCATTGTACATATAATTTATATTCT [XGTACX_site8685] | 8.95 ± 0.33 |
| AACTTACTTGGACATACACACATATAGATTTATATA [CACACA_site7412] | 8.84 ± 0.3 |
| TTTTTTTTTTTGATGGTGCAATATATTAAATAGAAA | 8.86 ± 0.28 |
| CACAGACACGGACACACACACATATATATATATATA [CACACA_site5248] | 10.2 ± 0.26 |
| TTTCTATTACGAACGTGTACATACATTATTCTTAAA [XGTACX_site5816] | 8.88 ± 0.26 |
| AAGAAAAACTTATATATATATATATATATATATATA [TGCATGCA_negctrl_site466] | 10.3 ± 0.29 |
| TGAATTTACAAAATCATGCACTTAATTACAGAATAA | 8.38 ± 0.26 |
| ATATTTTAATTATAAAGTACATAAAAATATATAAAC [XGTACX_site6705] | 8.58 ± 0.3 |
| TTTTTGTTATTATGTGTGCACATATATATATATATA | 10.3 ± 0.4 |
| CATACACCCAGACACACACACATATATATATATATA [CACACA_site634] | 10.1 ± 0.44 |
| GAATATTAAACAAACACACACACATATATTTATATA [CACACA_site7563] | 8.63 ± 0.42 |
| TTTTAATTAAAACACACACACACATATATATATATA [CACACA_site2291] | 10.2 ± 0.23 |
| TATTTAATTACATGAACACACATTATGTATTTTTAA [CACACA_site2962] | 8.3 ± 0.3 |
| AAAATATATACAATATGTACATATATATATATATAT [XGTACX_site1898] | 9.96 ± 0.35 |
| TTAATTAAGAAACACACACACATATATATATATATT [CACACA_site2290] | 8.67 ± 0.42 |
| ATATATCTACATATATGTACATATATGTATATGTAT [XGTACX_site5432] | 8.41 ± 0.2 |
| ATAATAATAGTAATATGTACATATATATATATATAT [XGTACX_site7437] | 10.2 ± 0.53 |
| CATATATAAAAAAACACACACATATATATATATATA [CACACA_site1195] | 10.2 ± 0.61 |
| AAAAAAAATACATACACACACACACCCACATATATA [CACACA_site3561] | 8.75 ± 0.65 |
| TATATATATATATATACACACACACTAATAAAAAAA [CACACA_site8426] | 10.2 ± 0.21 |
